In PubChem BioAssay (NCATS):
Records with an inconclusive call do not appear. The source made the active and inactive calls. Unless noted, how the calls were made is not given here.

Key:
[1] = qHTS profiling of the MIPE4 collection as inhibitors of Plasmodium falciparum (DD2) proliferation (Rep 2) (AID 743346); conditions: P. falciparum Dd2 in erythrocytes, SYBR Green DNA, 72 h; at 28.5 µM unless noted
Method in brief: (§1)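 Parasite DNA was quantified by SYBR Green I fluorescence (ex 485, em 535 nm) after overnight lysis in saponin/Triton buffer at room temperature. Cultures at 0.3% parasitemia and 2.5% hematocrit were first exposed to compound for 72 h at 37 C; signals were normalised to artemisinin (0.29 uM) and vehicle wells.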

[2] = qHTS profiling of the MIPE4 collection as inhibitors of Plasmodium falciparum (HB3) proliferation (AID 743347);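 further: plate controls were DMSO vehicle wells for no effect and artemisinin wells for full effect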; conditions: P. falciparum HB3 in erythrocytes, SYBR Green DNA, 72 h; at 28.5 µM unless noted
Method in brief: as §1

[3] = High-throughput drug toxicity screening in the BPDCN cell line Gen2.2 (AID 1224824); conditions: Gen2.2 BPDCN cells; at 45.8 µM (top of the series) unless noted;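 further: cells exposed to compounds for 48 h before reading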
Method in brief: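 CellTiter-Glo luminescence after 48 h compound exposure of Gen2.2 cells; percent activity set with DMSO as 100% and bortezomib (9.2 uM final) as 0%. Cells seeded at 500 per well, RPMI + 10% FBS, 37 °C.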

[4] = High-throughput drug toxicity screening in the BPDCN cell line Cal-1 (AID 1224825); conditions: Cal-1 BPDCN cell viability, qHTS; at 45.8 µM (top of the series) unless noted
Method in brief: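 Viability of the BPDCN line Cal-1 is measured as ATP-based luminescence (CellTiter-Glo) following 48 h incubation with compounds. Percent activity uses DMSO-treated wells as 100% and 9.2 uM bortezomib as 0%.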

[5] = qHTS assay for measurement of the activity of small molecule inhibitors on Zika virus induced Caspase-3 activity in human iPSC derived neural progenitor cells (hNPCs) (AID 1224857; active means well fitted inhibition curve with a large enough effect; further: nearly all actives have a fitted effect of over 65% in size; further: potency means the concentration at half of the fitted maximal effect)
Method in brief: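 Human iPSC-derived neural progenitor cells pretreated 1 hr with compounds, then infected with Zika virus (2 FFU/cell) for 6 hours at 37 C. Caspase-3/7 measured by Caspase-Glo luminescence; % inhibition calculated from induction scaled to uninfected (0%) and infected (100%) wells.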

[6] = qHTS assay for measurement of the activity of small molecule inhibitors on Zika virus induced Caspase-3 activity in human astrocytoma cells (AID 1224859; active means well fitted inhibition curve with a large enough effect; further: potency means the concentration at half of the fitted maximal effect)
Method in brief: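 SNB-19 astrocytoma cells, 250/well, pretreated 1 h with compounds, then Zika virus at 2 FFU/cell for 6 h at 37 C; Caspase-Glo 3/7 luminescence after 30 min; percent inhibition normalised to uninfected and infected controls.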

[7] = qHTS Screen of the MIPE 4.0 Collection Against Ewings Sarcoma (TC32) (AID 1259256; active means well fitted inhibition curve with a large enough effect; further: nearly all actives have a fitted effect of over 45% in size; further: potency means the concentration at half of the fitted maximal effect)
Method in brief: (§2)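 Measured: ATP luminescence (CellTiter-Glo) 10 min after reagent addition, following 48 h drug treatment. Relative luciferase units converted to percent activity, with no-cell wells as full and DMSO wells as zero inhibition.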

[8] = qHTS Screen of the MIPE 4.0 Collection Against Ewings Sarcoma (RDES) (AID 1259252; active means well fitted inhibition curve with a large enough effect; further: nearly all actives have a fitted effect of over 35% in size; further: potency means the concentration at half of the fitted maximal effect)
Method in brief: as §2

[9] = qHTS Screen of the MIPE 4.0 Collection Against Ewings Sarcoma (EW8) (AID 1259255; active means well fitted inhibition curve with a large enough effect; further: nearly all actives have a fitted effect of over 35% in size; further: potency means the concentration at half of the fitted maximal effect;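 on viability: 100% = DMSO-treated cells and 0% = medium-only wells without cells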)
Method in brief: as §2

[10] = qHTS Screen of the MIPE 4.0 Collection Against Ewings Sarcoma (TC71) (AID 1259253; active means well fitted inhibition curve with a large enough effect; further: nearly all actives have a fitted effect of over 40% in size; further: potency means the concentration at half of the fitted maximal effect)
Method in brief: as §2

SMILES	parasite growth, % of control (lower = inhibition) [1] [%]	growth, % of control [2]	cell viability, % of control (lower = more cytotoxic) [3]	viability (% of control) [4]	Potency [5]	Potency [6]	Potency [7]	Potency [8]	Potency [9]	Potency [10]
CC(C)C[C@H](CC(=O)O)C(=O)N[C@@H](Cc1c[nH]c2ccccc12)C(=O)N[C@@H](C)c1ccccc1	57.5	34.7%	161%	6.64%	inactive	inactive				
O=C(O)c1ccc(-c2cc3cccnc3c(-c3ccc4nonc4c3)n2)cc1	37.1	3.01%	30.2%	18.7%	inactive	inactive	26.4 µM (active)			
CC(C)C(=O)Nc1ncc(-c2cc(C(F)F)nn2-c2c(Cl)cccc2Cl)s1	18.7	11.3%	113%	6.45%	inactive	inactive				
CC1(C)CCC[C@@]2(C)[C@@H]1CC[C@@]1(C)OC(=O)C[C@H]21	56.5	64.8%	95%	102%	inactive	inactive				
C[C@]12CC[C@@H]3c4ccc(O)cc4C[C@@H](CCCCCCCCCS(=O)CCCC(F)(F)C(F)(F)F)[C@H]3[C@H]1CC[C@H]2O (some centres undefined)	10.8	3.95%	105%	108%	inactive	inactive	inactive			
CO[C@H]1C[C@@H]2CC[C@@H](C)[C@@](O)(O2)C(=O)C(=O)N2CCCC[C@@H]2C(=O)O[C@H]([C@H](C)C[C@@H]2CC[C@H](OP(C)(C)=O)[C@H](OC)C2)CC(=O)[C@H](C)C=C(C)[C@@H](O)[C@@H](OC)C(=O)[C@H](C)C[C@H](C)C=CC=CC=C1C	9.19	8.46%	10.4%	5.8%	inactive	inactive				
Cc1ccc([C@@H]2O[C@H](CO)[C@@H](O)[C@H](O)[C@@H]2O)cc1Cc1ccc(-c2ccc(F)cc2)s1	75.3	310%	126%	48.1%	inactive	inactive				
c1cc(-c2sc(-c3ccncc3)c(-c3ccncc3)c2-c2ccncc2)ccn1	19.1	3.72%	64.5%	79.1%	inactive	inactive				
COC[C@@H](c1ccc(C(F)(F)F)cc1)N1CCN(C2(C)CCN(C(=O)c3c(C)ncnc3C)CC2)C[C@H]1C	21.5	28.5%	7.13%	6.85%	inactive	inactive				
COCCOc1nc(-c2ccc(Cl)c(Cl)c2)n(-c2ccc(NC(=O)CCl)cc2)n1	31.7	30.2%	114%	37.2%	inactive	inactive				
Cc1[nH]c(C=C2C(=O)Nc3ccc(S(=O)(=O)Cc4c(Cl)cccc4Cl)cc32)c(C)c1C(=O)N1CCC[C@H]1CN1CCCC1	12	5.52%	6.62%	2.43%	inactive	inactive	37.2 µM (active)			
O=C(O)c1ccc(-c2c[nH]c3ncc(-c4ccccc4)cc23)cc1C1CCCC1	9.67	3.77%	116%	73.1%	inactive	inactive	inactive			
Cc1ccc(/C=N/NC(=O)c2ccccc2Oc2ccccc2)o1		92%	76%	18.6%	inactive	inactive	inactive			
O=C(N[C@@H](c1ccccc1)[C@@H]1CCCCN1)c1cccc(C(F)(F)F)c1Cl	26.8	8.07%	87.4%	24.7%	inactive	inactive				
N#Cc1ccc(NC(=O)Nc2ccccc2Br)c2n[nH]nc12	21.8	7.81%	183%	14.7%	inactive	inactive				
CC(C)n1cnc2c(NCCCCCCNC(=O)OC(C)(C)C)nc(NCCO)nc21		21.3%	186%	100%	inactive	inactive				
Cc1ccn(-c2ccc(-c3ncco3)cc2)c(=O)c1-c1ccc2nc(N)ncc2c1	56.7	72.3%	316%	62.2%	inactive	inactive	3.72 µM (active)			
CN(C)Cc1cccc(N=C(c2ccccc2)c2c(O)[nH]c3cc(C(=O)N(C)C)ccc23)c1	12.9	36.3%	6.16%	6.94%	inactive	inactive				
OC[C@H]1O[C@@H](n2cnc3c2NC=NC[C@@H]3O)C[C@H]1O	146	97.8%	188%	109%	inactive	inactive				
CO[C@H]1C[C@@H]2CC[C@@H](C)[C@@](O)(O2)C(=O)C(=O)N2CCCC[C@@H]2C(=O)O[C@H]([C@H](C)C[C@@H]2CC[C@H](OC(=O)C(C)(CO)CO)[C@H](OC)C2)CC(=O)[C@H](C)C=C(C)[C@@H](O)[C@@H](OC)C(=O)[C@H](C)C[C@H](C)C=CC=CC=C1C	9.78	3.93%	6.71%	3.11%	inactive	inactive				
CCOC(=O)O[C@]1(C(=O)OCCl)CC[C@@H]2[C@H]3CCC4=CC(=O)C=C[C@]4(C)[C@@H]3[C@@H](O)C[C@@]21C	44.6	68.7%	84.3%	77.6%	inactive	inactive				
COc1cc(NC(=O)c2ccc(-c3ccc(Cl)cc3)o2)cc(OC)c1	99.4	94.4%	9.04%	6.59%	inactive	inactive				
CC(C)(C)OC(=O)N[C@H]1CCCCCC=C[C@@H]2C[C@@]2(C(=O)NS(=O)(=O)C2CC2)NC(=O)[C@@H]2C[C@@H](OC(=O)N3Cc4cccc(F)c4C3)CN2C1=O	10.1	4.63%	46.5%	99.3%	inactive	inactive	inactive			
Cc1ccc(C(C)(O)c2nc3ccccc3s2)c(C)c1 (centres undefined)	88.7	95.9%	129%	6.97%	inactive	inactive				

SMILES	parasite growth, % of control (lower = inhibition) [1] [%]	growth, % of control [2]	cell viability, % of control (lower = more cytotoxic) [3]	viability (% of control) [4]	Potency [5]	Potency [6]	Potency [7]	Potency [8]	Potency [9]	Potency [10]
CC(C)=CC[C@@H](O)C1=CC(=O)c2c(O)ccc(O)c2C1=O	4.13	2.71%	5.88%	13.2%	inactive	inactive				
N#CC1(c2ccc(NC(=O)c3cccnc3NCc3ccncc3)cc2)CCCC1		23.3%	286%	93.1%	16.6 µM (active)	18.7 µM (active)	inactive			
CC(C)(C(=O)NCC(F)(F)C(F)(F)F)C(=O)N[C@@H]1C(=O)Nc2ccccc2-c2ccccc21	11.3	10.3%	71.1%	5.17%	inactive	inactive				
CCC(=O)NC[C@H](Cc1ccc(OCCc2nc(-c3ccccc3)oc2C)cc1)NC(C)=CC(=O)c1ccc(C(F)(F)F)cc1	21.5	9.04%	96.4%	5.56%	inactive	inactive				
O=C(NOCC(O)CO)c1cc(Br)c(F)c(F)c1Nc1ccc(I)cc1F (centres undefined)	100	77.4%	1.76%	57.3%	inactive	inactive				
O=c1c(-c2ccc(O)cc2)coc2cc(O)ccc12	89.3	89.3%	119%	109%	11.2 µM (active)			11.8 µM (active)	inactive	
O=C1NC(=O)C(=Cc2ccc3c(c2)OC(F)(F)O3)S1		125%	54.2%	83%	inactive	inactive				
CC(=O)Nc1ccc([C@H](C)C(=O)Nc2ncc(C(C)C)s2)cc1		2.84%	7.33%	6.1%	14.8 µM (active)		4.18 µM (active)	2.96 µM (active)	5.9 µM (active)	2.96 µM (active)
O=c1cc(CN2CCOCC2)occ1OCCCCCSc1ccnc2cc(C(F)(F)F)ccc12	33.6	12.1%	186%	75.4%	inactive		18.7 µM (active)			
O=C(CCN1CCN(C(=O)OCc2cc(Cl)cc(Cl)c2)CC1)c1ccc2[nH]c(=O)oc2c1	85	105%	231%	115%	20.9 µM (active)		inactive	inactive	inactive	inactive
CC[C@@H]1C=C(C)C[C@H](C)C[C@H](OC)[C@H]2O[C@@](O)(C(=O)C(=O)N3CCCC[C@@H]3C(=O)O[C@H](C(C)=C[C@@H]3CC[C@H](Cl)[C@H](OC)C3)[C@H](C)[C@@H](O)CC1=O)[C@H](C)C[C@H]2OC		64.6%	12.7%	20.8%	inactive	inactive				
CN(C)Cc1ccc(-c2nc3cccc4c3n2CCNC4=O)cc1	73.5	97%	15.8%	4.01%	inactive					18.7 µM (active)
CO[C@@H](C(=O)N1Cc2[nH]nc(NC(=O)c3ccc(N4CCN(C)CC4)cc3)c2C1)c1ccccc1		3.96%	134%	6.89%	inactive		0.0662 µM (active)		0.0935 µM (active)	
CO[C@H]1C[C@@H]2CC[C@@H](C)[C@@](O)(O2)C(=O)C(=O)N2CCCC[C@@H]2C(=O)O[C@H]([C@@H](C)C[C@@H]2CC[C@H](O)[C@H](OC)C2)CC(=O)[C@H](C)C=C(C)[C@@H](O)[C@@H](OC)C(=O)[C@H](C)C[C@H](C)C=CC=CC=C1C		6.63%	5.13%	2.54%	inactive	inactive				
CS(=O)c1ccc(-c2nc(-c3ccc(F)cc3)c(-c3ccncc3)[nH]2)cc1 (centres undefined)		7.77% [at 57.5 µM]	41.2% [at 92.2 µM]	14.2% [at 92.2 µM]	inactive	inactive				
CC#CCn1c(N2CCC[C@@H](N)C2)nc2c1c(=O)n(Cc1nc(C)c3ccccc3n1)c(=O)n2C		88.9%	159%	101%	inactive	inactive				
COc1ccc2c(Oc3ccc(NC(=O)c4c(C)n(CC(C)(C)O)n(-c5ccccc5)c4=O)nc3)ccnc2c1		8.88%	29.7%	17.2%	inactive		18.7 µM (active)			
CON=C(C(=O)N[C@@H]1C(=O)N2C(C(=O)OCOC(=O)C(C)(C)C)=C(C=Cc3scnc3C)CS[C@H]12)c1csc(N)n1		84.9%	90.5%	115%	inactive	inactive				
COc1ccc(Cc2ccc(NC(N)=O)cc2)cc1-c1cccc(Cl)c1	38.4	69.6%	234%	91.3%	inactive		23.5 µM (active)			
O=C1Nc2ccc(Cl)cc2C(C#CC2CC2)(C(F)(F)F)O1 (centres undefined)	57.2	63%	75.6%	56.5%	inactive				26.4 µM (active)	
NC(=O)c1cccc2[nH]c(-c3ccc([C@H]4CCCN4)cc3F)nc12		2.5%	104%	19.9%	18.7 µM (active)		11.8 µM (active)	7.43 µM (active)	18.7 µM (active)	14.8 µM (active)
COc1cc2ncnc(-n3nc(-c4ccccn4)nc3N)c2cc1OC		6.36%	59.8%	46.1%	inactive		18.7 µM (active)			18.7 µM (active)
C=CCc1ccc(O)c(-c2ccc(O)c(CC=C)c2)c1		3.7%	34.9%	21.1%	inactive	inactive				
CC1(C)Cc2c(sc(NC(=S)NC(=O)c3ccccc3)c2C(=O)O)CO1	110	103%	100%	95.7%	20.9 µM (active)			29.6 µM (active)	inactive	
